Reference: PubChem BioAssay AID489025 (Southern Research Specialized Biocontainment Screening …, 2010)
Among all 2,300 compounds or so, about 790 (34%) were called active. The list shows a part of the results. Measured potencies and affinities stand elsewhere. A number with no mark means an inactive call. How the calls were made is not given here.

Experiment: THP-1 cell cytotoxicity, dose response, cytotoxicity control for non-replicating M. tuberculosis project (AID 489025)
Conditions: THP-1 cell viability; series mostly up to 40 µM; viability: at the top concentration

SMILES | viability [%]
CC(C)Cc1cc(C(=O)Nc2ccc(F)cc2F)no1 | 94.8
O=C(Nc1ccc(F)cc1F)c1cc2ccccc2oc1=O | 93.2
CCCNC(=O)NC(=O)COc1ccc(-c2ccc(C#N)cc2)cc1 | 98.2
O=C(COc1ccc(-c2ccccc2)cc1)Nc1cccnc1 | 77
O=C(NC(=S)Nc1ccc(F)cc1)C1CCCCC1 | 102
CN(/N=C/c1ccc([N+](=O)[O-])o1)c1ccccc1 | 87.6
CC1=CN2C(=N)/C(=C/c3ccc([N+](=O)[O-])o3)C(=O)N=C2S1 | 115
CC(C)[C@H](NC(=O)c1ccc(Br)cc1)C(=O)NC1CCCCC1 | 108
c1ccc(Nc2nc(-c3ccccn3)cs2)cc1 | 92.5
COc1ccc(CCNc2nc(-c3ccccn3)cs2)cc1OC | 80.1
CN1CCN(c2cc3c(cc2F)c(=O)c(C(=O)O)cn3CCF)CC1 | 88.5
S=C1NC2(CCCC2)N=C1c1ccccc1 | 129
CCOC(=O)c1csc(-c2snnc2C)n1 | 95.3
COc1ccc(COC(=O)CCNC(=O)c2ccc(Cl)cc2)cc1 | 109
COC(=O)COc1cccc(NC(=O)c2ccc(Cl)cc2)c1 | 73.2
CNC(=O)COC(=O)c1ccc(-c2nc3ccccc3s2)s1 | 96.6
CC(C)N1CCc2c(sc(NC(=O)CCS(=O)(=O)c3ccccc3)c2C#N)C1 | 100
O=C(COc1ccc2ccccc2c1)NNC(=O)c1cccs1 | 88.3
Cc1cc(Cl)ccc1OCCCC(=O)NO | 82.2
Clc1cccc(CNCCNCc2cccc(Cl)c2)c1 | 85.5

SMILES | viability [%]
CC(Cc1cccs1)NC(=O)c1cccc(Cl)c1 (centres undefined) | 85
Cc1ccc(NC(=O)COc2ccc3c(c2)CCC3)nc1 | 102
CCOC(=O)COc1cc(O)c2c(=O)cc(-c3ccccc3)oc2c1 | 118
COc1ccc(N2C(=O)C(F)(F)C2c2cccc(F)c2)cc1 (centres undefined) | 95.5
Cc1cc(C(=O)N/N=C/c2cccc(Cl)c2Cl)no1 | 101
COC(=O)COc1cccc(/C=N/NC(=O)CCSc2ccccc2)c1 | 78.9
NC(=O)N/N=C\c1cc(Br)ccc1O | 89.5
COCCNC(=O)CC(=O)N/N=C/c1cccc(C(=O)OC)c1 | 107
Clc1ccccc1CSc1nnc([C@@H]2CCCN2)o1 | 107
O=C(COC(=O)CCc1c[nH]c2ccccc12)Nc1ccc([N+](=O)[O-])cc1 | 95
CC1N(C)c2cccc3cccc(c23)N1C | 91.4
COC(=O)c1cccc(COC(=O)c2cc3ccccc3oc2=O)c1 | 128
Cc1cc(Cl)ccc1NNC(=O)c1c(C)noc1C | 125
O=C(NN=C1C2CC3CC1CC(Cl)(C3)C2)c1cccs1 | 104
O=[N+]([O-])c1cc(N=Nc2ccc3ccccc3c2)ccc1O | 83.7
O=C(NNc1nc2ccccc2s1)Nc1ccc(F)cc1 | 89.4
O=C(COc1ccccc1)NNc1nc2ccccc2s1 | 108
Clc1cccc(/C=N\Nc2nccs2)c1 | 101
O=C(N/N=C/C=C/c1ccccc1[N+](=O)[O-])c1ccncc1 | 113
